YB-1 expression: YB-1 expression inhibition | U2OS, qRT-PCR YB-1 vs CDIP delta delta Cp, 16 h; stronger effect = higher value; zero = DMSO, each unit about twofold | delta delta Cp (YB-1 minus CDIP) (no concentration beside the values) | AID 434959 | hit rate 0.37% among 30,000;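 active means delta delta Cp rounded down to an integer at or above 3, about 3 SD of DMSO wells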;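 further: higher means less YB-1 transcript or more CDIP transcript relative to DMSO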
U2OS ROS induce: cancer cell ROS induction | hit rate 2% among 46,000 | ROS induction (% of piperlongumine), % at 10 µM | AID 624156 | U2OS ROS induction, H2DCF-DA fluorescence; in the data active means ROS induction above about 79%, passing the limit was not always enough
Numbers stand for hits; . = inactive; / = no result given. In the library only some 2.1% were active in any assay of this set; here they are far more common.

SMILES | YB-1 expression | U2OS ROS induce
COC(=O)c1cccc2oc3cc(CO)cc(O)c3c(=O)c12 | . | .
Cc1ccc(NC(=O)CCc2nnc3ccc(N4CCN(C5CCCCC5)CC4)nn23)cc1C | / | .
C[C@H]1CN([C@@H](C)CO)C(=O)c2cccc(NS(=O)(=O)c3ccc(F)cc3)c2O[C@@H]1CN(C)Cc1ccc(-c2ccccc2)cc1 | . | 105.2
CCc1ccccc1NC(=O)C(C)n1nc([N+](=O)[O-])c(Br)c1C (centres undefined) | / | 111.4
CCCCCCCCCC(O)C(C)C(O)C(/C=C(\C)C1=CC(=O)C(C)CO1)CO (centres undefined) | . | .
O=C1O[C@@H](c2ccccc2)[C@@H](c2ccccc2)N2[C@@H](c3ccccc3OCCO)[C@]3(C(=O)Nc4ccc(C#CCCO)cc43)[C@@H](C(=O)N3CCCCCCC3)[C@H]12 | . | 221
CC(C)=CCOc1c2ccoc2cc2oc(=O)ccc12 | . | .
C[C@H]1CN([C@@H](C)CO)C(=O)c2cc(NC(=O)Nc3ccccc3)ccc2O[C@H]1CN(C)C | . | .
COc1cc2c(cc1OC)CN(C(=O)[C@H]1[C@@H]3C(=O)O[C@@H](c4ccccc4)[C@@H](c4ccccc4)N3[C@@H](c3ccccc3OCCO)[C@]13C(=O)Nc1ccc(C#CCCO)cc13)CC2 | . | 120
Clc1ccccc1COc1cccc(CNCc2cccnc2)c1 | / | .
O=C(O)C1=C[C@@H](c2ccccc2)C[C@@H](OCc2ccc(CO)cc2)O1 | . | .
CCOC(=O)c1cnc(N2CCOCC2)nc1N | . | .
C[C@@H]1CN([C@@H](C)CO)C(=O)c2cccc(NC(=O)CCCCCC(=O)Nc3ccccc3N)c2O[C@@H]1CN(C)C(=O)Nc1ccc(F)cc1 | . | .
CCOC(=O)c1sc2sc(C(=O)OCC)c(-c3ccc(Cl)cc3)c2c1N | . | 93.5
C[C@@H]1CN([C@H](C)CO)C(=O)Cc2cc(NS(C)(=O)=O)ccc2O[C@@H]1CN(C)Cc1ccccc1 | . | .
COc1ccc(NC(=O)N(C)C[C@H]2Oc3ccc(NC(=O)Cc4ccccc4)cc3CC(=O)N([C@@H](C)CO)C[C@@H]2C)cc1 | . | 99.5
COc1cc2c(cc1OC)CN(C(=O)[C@@H]1[C@H]3C(=O)O[C@H](c4ccccc4)[C@H](c4ccccc4)N3[C@H](c3ccc(O)cc3)[C@@]13C(=O)Nc1ccccc13)CC2 | . | .
COCCOC(=O)N1C(=O)[C@@]2(c3cc(C#CCNC(N)=O)ccc31)[C@H](C(=O)N1CCc3cc(OC)c(OC)cc3C1)[C@H]1C(=O)O[C@H](c3ccccc3)[C@H](c3ccccc3)N1[C@@H]2c1ccccc1OCCO | . | .
C[C@@H]1CN([C@H](C)CO)C(=O)Cc2cc(NS(=O)(=O)c3ccccc3)ccc2O[C@@H]1CN(C)Cc1ccc(C(F)(F)F)cc1 | . | .
CCOC(=O)c1ccc(NC(=O)O[C@H]2[C@H](OC(=O)Nc3ccccc3)[C@@H](OC(=O)Nc3ccccc3)[C@@H](OC)O[C@@H]2CO)cc1 | . | 88
C[C@@H]1CN([C@H](C)CO)C(=O)Cc2cc(NC(=O)C3CCCCC3)ccc2O[C@H]1CN(C)CC1CC1 | . | 95
C[C@@H]1CN([C@H](C)CO)C(=O)Cc2cc(NC(=O)Nc3ccc4c(c3)OCO4)ccc2O[C@H]1CN(C)C(=O)Nc1ccc(F)cc1 | . | .
Cc1ccc(S(=O)(=O)Nc2cccc3c2O[C@@H](CN(C)Cc2ccc(Oc4ccccc4)cc2)[C@H](C)CN([C@@H](C)CO)C3=O)cc1 | . | .
Cc1ccc(S(=O)(=O)c2cc3c(=O)n4ccccc4nc3n(Cc3ccccc3)c2=N)cc1 | / | .
Cc1noc(C)c1NC(=O)N(C)C[C@H]1Oc2c(NS(C)(=O)=O)cccc2C(=O)N([C@H](C)CO)C[C@H]1C | . | .
Cc1cc(C(=O)Nc2cccc3c2O[C@H](CN(C)Cc2ccc(C(=O)Nc4ccccc4N)cc2)[C@@H](C)CN([C@H](C)CO)C3=O)n(C)n1 | . | 129.7
NC1=NC(=O)/C(=C/c2ccc(I)o2)S1 | / | 141
C[C@@H]1CN([C@H](C)CO)C(=O)Cc2cc(NS(=O)(=O)c3ccc(F)cc3)ccc2O[C@H]1CN(C)C(=O)Nc1ccc(F)cc1 | . | .
CC(=O)[C@H]1CCC2[C@@H]3CCC4=CC(=O)CC[C@]4(C)C3CC[C@@]21C (some centres undefined) | . | .
Cc1ccc(NC(=O)Cn2c([N+](=O)[O-])cnc2C)cc1C | / | .
